# Source: PubChem (National Center for Advancing Translational Sciences (NCATS))
# POLK inh = blocks human DNA polymerase kappa activity | Q9UBT6 | purified Pol kappa, fluorescent DNA synthesis assay, 10 min | Potency, µM (highest dose often 107 µM), for inactives: at the highest dose activity, negative = inhibition, actives largely listed as inhibitors | actives 0.53% (n = 400,000) | AID 588579; note: % is set by controls: 0 for no effect and ±100 for the full control effect
#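 Inhibition of 10 nM Pol kappa is measured by a fluorescent read-out at 0 and 10 min following addition of 50 nM substrate (final), with a 15-min room-temperature compound preincubation.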
# GLS inhibitor = glutaminase GLS (human) inhibition; Potency, µM (titrated, usually from 45.5 µM), for the others: at the highest dose activity change, negative = inhibition, actives largely listed as inhibitors; GLS enzymatic activity, qHTS titration; O94925; actives 0.21% (n = 410,000); note: % is set by controls: 0 for no effect and ±100 for the full control effect
#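 Assay buffer: 45 mM KH2PO4 pH 8.2, 0.02% Tween-20. hKGA acts on L-glutamine (1 mM solution added); product glutamate is reported by an oxidase/peroxidase Amplex Red coupling, with fluorescence taken at baseline and 30 min.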
# POLB inh = DNA polymerase beta (human) inhibition. P06746. Pol beta primer extension/strand displacement, fluorescence kinetic. Potency, µM (top dose mostly 114 µM), inactives show at the highest dose activity change, negative = inhibition, actives largely listed as inhibitors. actives 1.3% (n = 340,000); note: % is set by controls: 0 for no effect and ±100 for the full control effect
#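 Enzyme-only controls used 10 nM Pol beta; buffer lacking enzyme served as negative control. Compound preincubated 15 min, then 50 nM substrate added; 0 and 10 min reads at room temperature.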
# APEX1 inh = blocks human APE1 abasic DNA cleavage | recombinant APE1, TAMRA/BHQ-2 abasic DNA cleavage fluorescence | Potency, µM (doses to about 65.8 µM), inactives show at the highest dose activity change, negative = inhibition, most hits filed as inhibitors | actives 0.35% (n = 350,000) | AID 2517;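 note: plate controls were vehicle for no effect and reference inhibitor for full effect; nearly all actives have a fitted effect of over 55% in size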
# Target sequence (P27695 whole entry, looked up): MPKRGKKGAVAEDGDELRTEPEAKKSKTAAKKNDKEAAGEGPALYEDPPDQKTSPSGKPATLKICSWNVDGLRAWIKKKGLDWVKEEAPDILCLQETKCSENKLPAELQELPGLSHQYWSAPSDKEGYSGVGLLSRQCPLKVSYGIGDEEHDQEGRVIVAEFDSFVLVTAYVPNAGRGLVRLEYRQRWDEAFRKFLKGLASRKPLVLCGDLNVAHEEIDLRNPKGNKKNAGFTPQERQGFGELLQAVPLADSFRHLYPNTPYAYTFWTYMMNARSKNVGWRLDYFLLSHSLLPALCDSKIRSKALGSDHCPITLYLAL
#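 Substrate: short duplex with […] THF abasic site, 5'-TAMRA and 3'-BHQ-2, 50 nM final. APE1 at 0.75 nM, preincubated 15 min RT with compound. Fluorescence increase from first to third read measured activity.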
# Pol iota inh = DNA polymerase iota (human) inhibition; actives 1% (n = 390,000); Pol iota fluorescent replication assay, 10 min; Q9UNA4; Potency, µM (highest dose often 115 µM), without a hit: at the highest dose activity, negative = inhibition, usual class: inhibitors
#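 Pol iota at 10 nM preincubated 15 min with compounds at room temperature; reaction started with fluorescent substrate, 50 nM final. Fluorescence read kinetically at 0 and 10 min; buffer-only wells as negative control.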
# POLH inh = DNA polymerase eta (human) inhibition; recombinant Pol eta, fluorescent DNA replication assay; Potency, µM (series often up to 114 µM), inactives show at the top dose activity change, negative = inhibition, usual class: inhibitors; AID 588591; actives 1.2% (n = 390,000); note: % is set by controls: 0 for no effect and ±100 for the full control effect
#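 Pol eta at 10 nM preincubated with compounds 15 min at room temperature; reaction started with fluorescent substrate (50 nM final) and read kinetically at 0 and 10 min.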
# The depositor's hits bear a star; ? = inconclusive; . = no result shown; [ ] = remark or other dose. The list is not random: actives were taken first. Their share in the collection is about 2.4%. Calls come from the whole dose curve; as a rule, active = well fitted curve in the direction sought with a large enough effect; inconclusive = small, poorly fitted or top-dose-only effect, or another doubt; inactive = no such curve, though single readings can be large; an effect the other way counts as inactive or inconclusive. Potency is the fitted concentration of half-maximal effect.
SMILES,POLK inh,GLS inhibitor,POLB inh,APEX1 inh,Pol iota inh,POLH inh
CCCn1c(N)c(N2CCCCC2)c(=O)n(CC(=O)Nc2ccc(C(C)=O)cc2)c1=O,-10%,4.5µM*,.,3%,40%,1%
Cc1ccc(NC(=O)CSc2sc3c(O)cc(=O)[nH]c3c2C#N)c(F)c1,-21%,-8%,-20%,76%[12.4 µM],?,56µM*
COCCN(Cc1cc2cc(C)ccc2n2nnnc12)C(=S)Nc1cccc(C)c1,-18%,-9%,6%,2%,-14%,-7%
COc1ccc(C=O)cc1COc1c(F)c(F)cc(F)c1F,-12%,4%,3%,-3%,0%,2%
COc1ccccc1/C=C(/C(=O)OCC(=O)NCc1ccccc1)c1ccccc1,-5%,-5%,3%,-1%,-9%,?
O=C(CCN1CCCCCC1)c1ccccc1,-7%,13%,0%,1%,0%,-8%
Cc1ccc2cc(C#N)c(SCC(=O)NCc3ccco3)nc2c1,-43%,1%,22µM*,?,?,?
CCCCCN1CC(O)=C(c2nc3ccccc3[nH]2)C1=N,-8%,0%,32µM*,-2%,67%,6%
CCOc1cc(/C=N/Nc2ncnc(Cl)c2N)ccc1O,-25%,-19%,?,-1%,9%,-30%
COc1ccccc1CNC(=O)C1CCCN(S(=O)(=O)c2ccc3c(c2)CC(C)N3C(C)=O)C1 (stereo unspecified),3%,6%,18%,61%,-16%,-8%
COc1ccc(-c2nn(-c3ccccc3)cc2C(=O)Nc2nccs2)cc1,-3%,2%,5%,-8%,6%,-5%
Cc1cc2nc(-c3ccc(SCc4ccccn4)nc3)[nH]c2cc1C,-6%,?,?,-5%,45µM*,-26%
CCOCc1nnc(NC(=O)c2ccco2)s1,-7%,-27%,4%,0%,11%,-18%
CCN(C(=O)COC(=O)/C(C#N)=C/c1ccc(N(C)C)cc1)C1CCS(=O)(=O)C1 (stereo unspecified),?,-16%,.,4%,56µM*,-19%
N#C/C(=C\c1ccc(OC(=O)c2cccs2)cc1)c1nc2ccccc2[nH]1,-44%,-10%,35µM*,7%,34%,?
O=C(CSCCSCC(=O)c1ccco1)c1ccco1,.,.,28µM*,?,.,.
O=C(CSc1ccc2c(c1)OCCO2)NCCc1ccc(Cl)cc1Cl,-7%,1%,12%[57.1 µM],1%,2%,-8%
CC1(OC(=O)c2ccc(Cl)nc2)C(=O)C=C2C=C(C3CC3)OC=C2C1=O (stereo unspecified),.,.,.,-8%,.,.
O=c1c(Cl)c(N/N=C/c2ccc(Cl)cc2)cnn1-c1ccccc1,?,-6%,18µM*,-7%,28µM*,?
CCn1c(C)cc(/C=C2\SC(=O)N(CC(=O)Nc3ccc(C)c(C)c3)C2=O)c1C,-1%,1%,1%,-1%,2%,-17%
Cn1c(=O)c2c(nc(SCC(=O)NCc3ccc4c(c3)OCO4)n2Cc2ccc(Cl)cc2)n(C)c1=O,-44%,2%,-17%,7%,?,89µM*
Cc1ccccc1C(=O)Nc1ccc(C(=O)N/N=C/c2ccc(F)cc2)cc1,-13%,-11%,40µM*,-4%,-6%,4%
COc1ccc2nc(/C(C#N)=C\c3ccc(C(=O)O)cc3)[nH]c2c1,-19%,-2%,-2%,13%,57%,22µM*
CCCn1c(=O)c2sccc2n2c(CCCC(=O)NCc3ccccc3)nnc12,-14%,-10%,31%,.,20%,-11%
CC1=NN(c2ccc(C(=O)OC(C)C)cc2)C(=O)/C1=C\C=C\c1ccco1,-3%,-4%,50µM*,8%,-2%,?
SMILES,POLK inh,GLS inhibitor,POLB inh,APEX1 inh,Pol iota inh,POLH inh
Cc1ccn2c(Nc3ccc4c(c3)OCO4)c(-c3ccccn3)nc2c1,-10%,11µM*,?,13%,?,-15%
N#Cc1ccc(OCC(=O)N2CCN(C(=O)c3ccco3)CC2)cc1,-15%,0%,.,-6%,16%,-19%
Cc1c(Cl)cccc1NC(=S)N1CCN(c2ccccn2)CC1,-5%,1%,-19%,6%,32%,-16%
Oc1cccc(/C=N/c2c(-c3ccco3)nc3ccccn23)c1,-11%,0%,1%,0%,25µM*,-14%
O=C1NC(=S)S/C1=C\c1coc2ccc(O)cc2c1=O,-20%,48%,?,-9%,?,50µM*
Cc1c(C(=O)O)oc2c1-c1nn(Cc3ccc(Cl)cc3)cc1CC2,-34%,-2%,25µM*,.,?,.
CC1CCC(C(=O)NNC(=O)c2cc(-c3ccco3)[nH]n2)CC1 (stereo unspecified),1%,3%,0%,-5%,16%,-4%
O=C(N/N=C/c1cc([N+](=O)[O-])ccc1O)c1ccc(COc2ccc3c(c2)CCC3)o1,-8%,-4%,22%,0%,38%,1%
Cc1ccc2nc(/C(C#N)=C\c3cc(C)n(-c4cccc([N+](=O)[O-])c4)c3C)[nH]c2c1,-12%,-1%,-1%,1%,-8%[58.9 µM],-7%
CN(C)c1ncc2nc(-c3ccc(Cl)cc3)c(=O)n(Cc3ccc(F)cc3)c2n1,7%[60.1 µM],.,.,32µM*,.,.
CCCCNS(=O)(=O)c1ccc2nc(SCC(=O)c3ccc(C#N)cc3)[nH]c2c1,1%,-2%,40µM*,1%,-2%,?
COc1cc(/C=N/NC(=O)CC#N)cc(Br)c1O,-16%,0%,6%,1%,45µM*,-27%
CCCN1CCC(=O)N(CCSc2ccccc2)CC1,-7%,5%,0%,8%,-6%,-17%
Oc1ccccc1/C=N/n1c(-c2ccccc2)n[nH]c1=S,-13%,-12%,-3%,15%,149%,-16%
COc1ccccc1/C=C(/CC(=O)NCc1ccc(F)cc1)c1nc2ccccc2s1,-17%,2%,45µM*,4%,?,?
COCCn1c(C)cc(C(=O)COC(=O)c2ccc3c(c2)NC(=O)CS3)c1C,-11%,2%,9%,17%,-3%,?
CC[C@H](C)/C=C/C1=CC2=C(Cl)C(=O)[C@@]3(C)OC(=O)C(C(=O)[C@H](C)[C@@H](C)O)=C3C2=CO1,?,23%,.,.,?,18µM*
CN(c1ccccc1)S(=O)(=O)c1cccc(C(=O)NCCc2ccc(O)c(O)c2)c1,-12%,3.5µM*,?,-10%,17%,-22%
Cn1cccc1Cc1nnc(SCC(=O)NCc2ccco2)n1-c1ccc(F)cc1,-8%,1%,-3%,-3%,?,-1%
COC(=O)c1ccc(Oc2nc3c(c(=O)n(C)c(=O)n3C)n2Cc2ccc(Cl)c(Cl)c2)cc1,2%,-2%,7%,.,6%,2%
